# Assay results reported in PubChem BioAssay AID1035475 (Broad Institute, 2014).
# Measured potencies and affinities stand elsewhere. Results filed as inconclusive are left out. Activity calls are given as the source filed them.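 How the source made its calls: active means fluorescent signal drops by 40% or more, counted as a hit; inconclusive means no clear call, values can overlap the other calls; inactive means the rest, including any activity in the opposite direction.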
# Assay: blockers of FN fibrillogenesis by fibroblasts – AH1F cells, Alexa488-FN fluorescence, cherry-picks, dose response (AID 1035475);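 further: AH1F fibroblasts incorporating labeled fibronectin into their extracellular matrix; 0% = neutral control wells and -100% = wells without labeled fibronectin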
# Details: Alexa488-fibronectin deposition fluorescence, overnight; series mostly up to 35 µM; activity change, negative = inhibition: at the top concentration
row,SMILES,"activity change, negative = inhibition"
1,Cc1cc(C)n2ncc(C(=O)NCc3ccc(Cl)cc3)c2n1,-4.49% (inactive)
2,C[C@@H]1CN([C@H](C)CO)C(=O)c2cc(NC(=O)C3CCCCC3)ccc2O[C@H]1CN(C)Cc1ccc(-c2ccccc2)cc1,6.62% (inactive)
3,O=c1c2cc(N3CCOCC3)ccc2[nH]c(=S)n1Cc1ccc(Cl)cc1,-36.2% (inactive)
4,C[C@H](CO)N1C[C@H](C)[C@H](CN(C)C(=O)c2cccc(F)c2)Oc2ncc(-c3ccccc3)cc2C1=O,25% (inactive)
5,COCC(C)n1c(SCc2nc(N)nc(Nc3ccccc3C)n2)nc2ccccc2c1=O (stereo not given),-35.8% (inactive)
6,CO[C@H]1CN(C)C(=O)c2ccc(NC(=O)c3ccc(-c4ccccc4)cc3)cc2OC[C@@H](C)NC[C@H]1C,12.2% (inactive)
7,COC(=O)C[C@@H]1CC[C@H]2[C@H](COc3ccc(NC(=O)Cc4cccs4)cc3C(=O)N2C)O1,-0.769% [at 30 µM] (inactive)
8,C[C@@H]1CN([C@@H](C)CO)C(=O)c2cc(-c3ccncc3)cnc2O[C@@H]1CN(C)C(=O)Cc1cccnc1,44.5% (inactive)
9,Cc1cccc(NC(=O)c2ccc(S(=O)(=O)N3CCCCC3)cc2)n1,-12.8% (inactive)
10,O=C(Nc1ccccc1F)N1C[C@@H]2[C@H](c3ccccc31)[C@H](CO)N2C(=O)C1CC1,28.6% (inactive)
11,C[C@H](CO)N1C[C@H](C)[C@H](CN(C)Cc2ccccc2)Oc2ncc(-c3ccccc3)cc2C1=O,26.4% (inactive)
12,O=S(=O)(c1ccccc1F)N1CC[C@H]2[C@H](CO)Nc3ccc(-c4cccc(F)c4)cc3[C@H]21,11.5% (inactive)
13,C[C@H](O)C#Cc1ccc2c(c1)O[C@H](CN(C)C)[C@H](C)CN([C@@H](C)CO)S2(=O)=O,28% (inactive)
14,COCC(=O)Nc1ccc2c(c1)C(=O)N(C)[C@@H]1CC[C@H](CC(=O)NCc3ccccc3Cl)O[C@@H]1CO2,47.3% (inactive)
15,COC(=O)C[C@H]1CC[C@@H]2[C@@H](COc3ccc(NC(=O)Cc4cccs4)cc3C(=O)N2C)O1,33% (inactive)
16,C=CCC[C@H](Cc1ccc(F)cc1)C(=O)OC[C@H](Cc1c[nH]c2ccccc12)NC(=O)[C@@H](CC=C)CC(=O)N[C@@H](CO)Cc1ccccc1,19.2% (inactive)
17,C[C@H](CO)N1C[C@H](C)[C@H](CN(C)Cc2ccc(-c3ccccc3)cc2)Oc2ccc(NC(=O)C3CCCCC3)cc2C1=O,32.1% [at 30 µM] (inactive)
18,C[C@H](O)C#Cc1ccc2c(c1)O[C@H](CN(C)C)[C@@H](C)CN([C@@H](C)CO)S2(=O)=O,31.3% (inactive)

row,SMILES,"activity change, negative = inhibition"
1,CO[C@H]1CN(C)C(=O)c2ccc(NC(=O)Nc3cc(Cl)cc(Cl)c3)cc2OC[C@H](C)NC[C@@H]1C,5.11% (inactive)
2,CCN1CCN(C(c2ccccc2)c2nnnn2Cc2ccccc2)CC1 (stereo not given),-10.2% (inactive)
3,CCCc1cc(C(=O)OC)c(NC(=O)CCC(=O)O)s1,-15.6% (inactive)
4,CCN(Cc1ccncc1)C(=O)c1ccc2c(c1)S(=O)(=O)c1ccccc1C2=O,-11.4% (inactive)
5,O=C(CSc1nc2ncc(Cl)cc2[nH]1)c1c[nH]c2ccccc12,-35.1% (inactive)
6,COC(=O)C[C@H]1CC[C@H]2[C@H](COc3ccc(NC(=O)Cc4cccs4)cc3C(=O)N2C)O1,16.8% (inactive)
7,CC(NC(=O)CSc1ccc(S(=O)(=O)N2CCOCC2)cn1)c1ccc(Cl)cc1Cl (stereo not given),-9.93% (inactive)
8,CO[C@H]1CN(C)C(=O)c2cc(NC(=O)Nc3cc(Cl)cc(Cl)c3)ccc2OC[C@H](C)NC[C@H]1C,9.38% (inactive)
9,CN1c2ccc(-c3ccccc3)cc2[C@H]2[C@H](CCN2C(=O)CN2CCOCC2)[C@H]1CO,34.4% (inactive)
10,C[C@@H]1CN([C@@H](C)CO)C(=O)c2cc(-c3ccccc3)cnc2O[C@@H]1CN(C)C(=O)c1cccc(F)c1,14.6% (inactive)
11,O=C(OCC(O)C(O)COC(=O)c1ccccc1)c1ccccc1 (stereo not given),-11.1% (inactive)
12,N#C[C@@H]1[C@H](c2ccccc2C2=CCCCC2)[C@H](CO)N1S(=O)(=O)c1ccccc1,25.5% (inactive)
13,Cc1ccc(NC(=O)COC(=O)c2cc(Cl)ccc2[N+](=O)[O-])c(C)c1,-12.9% (inactive)
14,COc1ccc(-c2csc(CCn3nc(C)cc3C)n2)cc1OC,-6.87% (inactive)
15,C[C@@H]1CN([C@H](C)CO)C(=O)c2cc(-c3ccccc3)cnc2O[C@@H]1CN(C)C(=O)c1cccc(F)c1,46% (inactive)
16,CCOC(=O)c1cnc(SCc2nc(N)nc(Nc3ccc(OC)cc3)n2)nc1N,-30.6% (inactive)
17,CN(C)C(=O)c1ccc(-c2ccc3c(c2)[C@H]2[C@H](CCN2C(=O)c2ccc(F)cc2)[C@H](CO)N3C)cc1,29.3% (inactive)
